Measured values from PubChem BioAssay (NCATS).
Records with an inconclusive call do not appear. Activity calls are given as the source filed them. Calls follow the shape of the dose curve; as a rule, active = well fitted inhibition curve with a large enough effect; inconclusive = small, poorly fitted or top-dose-only effect; inactive = flat fitted curve, though single readings scatter.

Tests used:
HaCat [1] = assay: Cytotoxic Profiling of Annotated Libraries Using Quantitative High-Throughput Screening (AID 1296008); conditions: Five cell lines viability, CellTiter-Glo ATP luminescence, 48-72 h; max response: stronger effect = lower value; as to max response: % is scaled to controls: 0 for no effect and ±100 for the full control effect
In short: (§1)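 Cytotoxicity was measured as CellTiter-Glo ATP luminescence, read after 10 min at room temperature. Compound treatment of the cells lasted 48 or 72 hr at 37 degrees Celsius in a qHTS format.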

KB-3-1 = assay: as above; conditions: Five cell lines viability, CellTiter-Glo ATP luminescence, 48-72 h; max response: stronger effect = lower value
In short: as §1

NIH3T3 [2] = assay: as above; conditions: Five cell lines viability, CellTiter-Glo ATP luminescence, 48-72 h; max response: stronger effect = lower value
In short: as §1

HEK293T = assay: qHTS assay to identify novel small-molecules to repurpose for Merkel cell carcinoma treatment (AID 1296009); conditions: MCC and control cell lines, CellTiter-Glo viability, 72 h; at 44.8 µM (top of the series) unless noted
In short: (§2)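 After compound transfer in DMSO, plates were kept 72 hr at 37 degree celsius. Luminescent ATP signal from CellTiter-Glo served as viability measure, normalized against DMSO and no-cell controls.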

NIH3T3 [3] = assay: as above; conditions: MCC and control cell lines, CellTiter-Glo viability, 72 h; at 44.8 µM (top of the series) unless noted
In short: as §2

HACAT [4] = assay: as above; conditions: MCC and control cell lines, CellTiter-Glo viability, 72 h; series mostly up to 44.8 µM
In short: as §2
Also: nearly all actives have a fitted effect of over 60% in size.

O=C1NC(Cc2ccccc2)C(=O)N2CCCC12 (stereo unspecified)
inactive: max response (HaCat [1]) 2.36% | max response (KB-3-1) 9.71% | max response (NIH3T3 [2]) -0.863%

COc1ccc([C@@]2(O)c3c(ccc(CC=C(C)C)c3O)NC(=O)[C@@H]2OC)cc1
inactive: outcome (HEK293T)

O=C(/C=C/c1ccccc1)OC[C@]12O[C@H]1[C@@H](O)[C@@H]1C=CO[C@@H](O[C@@H]3O[C@H](CO)[C@@H](O)[C@H](O)[C@H]3O)[C@@H]12
inactive: outcome (HEK293T) inactive [at 17.4 µM]

COC(=O)C1=CO[C@@H](O[C@@H]2O[C@H](CO)[C@@H](O)[C@H](O)[C@H]2O)[C@@H]2C(COC(C)=O)=C[C@H](O)[C@H]12
inactive: outcome (HaCat [1]) | outcome (KB-3-1) | outcome (NIH3T3 [2]) | outcome (NIH3T3 [3]) inactive [at 17.4 µM]

CC(=O)O[C@@H]1[C@@H](O)[C@H](O[C@H]2CC[C@]34C[C@]35CC[C@]3(C)[C@@H]([C@@]6(C)CC[C@@H](C(C)(C)O)O6)[C@@H](O)C[C@@]3(C)[C@@H]5C[C@H](O[C@@H]3O[C@H](CO)[C@@H](O)[C@H](O)[C@H]3O)[C@H]4C2(C)C)OC[C@H]1O
inactive: outcome (HaCat [1]) | outcome (KB-3-1) | Potency (HACAT [4])

CCOc1cc(CC(=O)NC(CC(C)C)c2ccccc2N2CCCCC2)ccc1C(=O)O (stereo unspecified)
inactive: max response (HaCat [1]) 3.59% | max response (KB-3-1) -3.75% | outcome (NIH3T3 [2]) | outcome (NIH3T3 [3])

O=C(O)[C@H](Cc1ccc(Nc2nccc3ccncc23)cc1)NC1=C(Br)C(=O)C12CCCCC2
inactive: outcome (HaCat [1]) | outcome (KB-3-1) | Potency (HACAT [4])

C/C(=C\CCC(C)CCO)C(=O)OC1(C)CCC2C(C(=O)O)=COC(OC3OC(CO)C(O)C(O)C3O)C21 (stereo unspecified)
inactive: max response (HaCat [1]) -20.6% | outcome (KB-3-1) | outcome (NIH3T3 [2]) inactive; activator | outcome (HEK293T) inactive [at 17.4 µM] | outcome (NIH3T3 [3]) inactive; activator [at 17.4 µM]

CCOC(=O)c1sc(NC(=O)[C@H](C(C)C)n2c(=O)[nH]c3ccccc3c2=O)nc1C
inactive: outcome (HaCat [1]) | max response (KB-3-1) 8.45% | Potency (HACAT [4])

COc1cc2occc2c(O[C@@H]2O[C@H](CO)[C@@H](O)[C@H](O)[C@H]2O)c1CCC(=O)O
inactive: max response (HaCat [1]) 2.4% | outcome (KB-3-1) | max response (NIH3T3 [2]) 1.36% | outcome (HEK293T) inactive [at 17.4 µM]

CO/N=C(/C(=O)N[C@@H]1C(=O)N2C(C(=O)O)=C(Cn3ccc(=N)n3CCO)CS[C@H]12)c1csc(N)n1
inactive: outcome (HaCat [1]) | max response (KB-3-1) -6.11% | outcome (NIH3T3 [2]) | outcome (NIH3T3 [3])

Cc1nc2ccc(Oc3ccc(F)cc3)cc2c(=O)n1C[C@H]1CCCN(C(C)C)C1
inactive: outcome (HaCat [1]) | max response (KB-3-1) 5.64% | Potency (HACAT [4])

O=C1C=CC2OC(c3ccccc3)C(O)C2O1 (stereo unspecified)
inactive: outcome (HaCat [1]) | max response (KB-3-1) -14.2% | Potency (HACAT [4])

CC(=O)OC1C(O)CC2(C)C(CCC(C)C23Cc2c(O)cc(CO)c(C=O)c2O3)C1(C)C (stereo unspecified)
inactive: max response (HaCat [1]) -3.73% | max response (KB-3-1) 6.45% | outcome (NIH3T3 [2]) | outcome (NIH3T3 [3]) inactive [at 17.4 µM]

CC(=O)OC1CC2C3(C)CCC(OC(=O)CC(=O)O)C(C)(C)C3CCC2(C)C2(C)CCC(C3(C)CCC(=O)O3)C12 (stereo unspecified)
inactive: max response (HaCat [1]) 3.4% | outcome (KB-3-1) | max response (NIH3T3 [2]) 2.16% | outcome (HEK293T) inactive [at 17.4 µM]

C[C@H](CCC(=O)O)[C@H]1CC[C@H]2[C@@H]3C[C@H](O)[C@@H]4C[C@H](O)CC[C@]4(C)[C@H]3CC[C@]12C
inactive: outcome (HaCat [1]) | outcome (KB-3-1) | outcome (NIH3T3 [2]) | Potency (HACAT [4]) | outcome (NIH3T3 [3])

O=C(OC1C=C(CO)C2C(OC3OC(CO)C(O)C(O)C3O)OC=CC12)c1ccc(O)cc1 (stereo unspecified)
inactive: max response (HaCat [1]) -13.5% | outcome (KB-3-1) | outcome (NIH3T3 [2]) | outcome (NIH3T3 [3]) inactive [at 17.4 µM]

NC1(C(=O)NC(CCO)c2ccc(Cl)cc2)CCN(c2ncnc3[nH]ccc23)CC1 (stereo unspecified)
inactive: max response (HaCat [1]) -41.5% | max response (KB-3-1) -13.8% | outcome (NIH3T3 [2]) | outcome (NIH3T3 [3])

C=CC(C)(C)c1[nH]c2cc3c(cc2c1CC1NC(=O)C2CCCN2C1=O)C=CC(C)(C)O3 (stereo unspecified)
inactive: outcome (HaCat [1]) | max response (KB-3-1) 8.42% | outcome (NIH3T3 [2]) | outcome (HEK293T) inactive [at 17.4 µM] | outcome (NIH3T3 [3]) inactive [at 17.4 µM]

C[C@@H]1O[C@@H](O[C@@H]2[C@@H](O)[C@@H](O[C@]3(CO)O[C@H](CO)[C@@H](O)[C@@H]3OC(=O)/C=C/c3ccc(O)cc3)O[C@H](CO)[C@H]2OC(=O)/C=C/c2ccc(O)cc2)[C@H](O)[C@H](O)[C@H]1O[C@@H]1O[C@@H](C)[C@H](O[C@@H]2OC[C@](O)(CO)[C@H]2O)[C@@H](O)[C@H]1O
inactive: outcome (HaCat [1]) | max response (KB-3-1) 3.92% | max response (NIH3T3 [2]) -0.786% | outcome (HEK293T) inactive [at 9.27 µM]
